Compound activity from PubChem BioAssay.
MITF inh: inhibitors of human MITF; O75030; AlphaScreen MITF homodimerization, bead proximity signal; inhibition, % at 2.6 µM; 650,000 compounds, 0.91% hits; AID 1259374; in the data active = inhibition above about 50%;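 also: 0% = vehicle wells with protein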
TEAD-YAP block: TEAD-YAP interaction inhibition | AID 1259422 | inhibition, % at 9.12 µM | 640,000 compounds, 1.4% hits | HEK-TIYL cells, TEAD-Gal4/YAP UAS-luciferase luminescence; in the data active = inhibition above about 32%;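 also: 0% = median of test compound wells and 100% = reference inhibitor wells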
FBW7 activator: activators of human E3 ligase FBW7; 650,000 compounds, 0.13% hits; AlphaScreen FBW7–phospho-cyclin E peptide binding, activator screen; normalized activity (activation), % at 26.1 µM; Q969H0; in the data active = normalized activity above about 1.9%;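 also: purified mutant Fbw7 with reduced substrate affinity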
GPR151 ag: human GPR151 activation | Q8TDV0 | PathHunter beta-arrestin GPR151 cells, luminescence | activation, % at 11.2 µM | 650,000 compounds, 1% hits | AID 1508602; in the data active = activation above about 4.9%;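 also: 0% = median of compound wells and 100% = cells with positive control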
Target sequence (Q8TDV0 whole entry, looked up): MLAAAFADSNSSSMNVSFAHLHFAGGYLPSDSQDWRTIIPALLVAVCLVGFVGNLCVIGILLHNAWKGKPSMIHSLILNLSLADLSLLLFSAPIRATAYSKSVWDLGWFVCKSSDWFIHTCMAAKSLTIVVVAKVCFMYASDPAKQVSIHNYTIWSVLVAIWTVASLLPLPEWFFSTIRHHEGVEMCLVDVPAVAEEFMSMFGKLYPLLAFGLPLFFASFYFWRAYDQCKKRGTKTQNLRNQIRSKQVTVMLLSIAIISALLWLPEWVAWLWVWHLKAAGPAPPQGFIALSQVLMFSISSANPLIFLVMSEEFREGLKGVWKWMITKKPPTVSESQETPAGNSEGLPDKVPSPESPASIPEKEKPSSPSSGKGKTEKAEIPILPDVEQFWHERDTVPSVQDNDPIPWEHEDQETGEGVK
GPR151 confirm: confirmation of human GPR151 activators | 6,700 tested, under 10 active | GPR151 PathHunter beta-arrestin cells, luminescence, 90 min; % of EA-reagent control over plate median | AID 1508609 | activation, % at 11.2 µM | shares compounds with GPR151 ag;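 active = mean percent activation across replicates above the confirmation screen cutoff of 4.91%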
GPR119 ag: activates human GPR119 in a GPR151 counter-screen. activation, % at 11.2 µM. 6,700 compounds, 0.3% hits. shares compounds with GPR151 ag. GPR119 PathHunter beta-arrestin cells, luminescence, 90 min; 0 = compound-well median, 100 = enzyme-acceptor control;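 active = mean percent activation in the counterscreen above 29.09%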;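 also: counterscreen on off-target GPR119 to flag nonselective hits from the GPR151 activator screen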
Starred values were filed as active, the others as inactive; nt = no result shown; ! = not active in a repeat. Rows were chosen to be rich in hits. Some 3.4% of all compounds tested hit in one or more screens of this group.

SMILES	MITF inh	TEAD-YAP block	FBW7 activator	GPR151 ag	GPR151 confirm	GPR119 ag
COc1ccc(/C=C/c2cccc[n+]2C)c(OC)c1	24.9	15.2	0.3	-0.4	nt	nt
CCOc1cc(NC(=O)C2CCCO2)c(OCC)cc1NC(C)=O (stereo not drawn)	20.4	-8.4	0.0	14.6*	1.0	10.0
COc1cc(Nc2nc(SCc3ccc(F)cc3)nc3ccccc23)cc(OC)c1	5.4	-14.2	0.0	5.0*	0.4	11.9
Cc1ccccc1CN1CCN(C(=O)c2ccccc2)CC1	36.8	1.6	0.1	-0.6	nt	nt
Cc1nnc(SCC(=O)Nc2nc(-c3ccc(Cl)cc3)ns2)s1	-0.2	-9.5	-0.1	5.2*	-1.2	-6.3
COc1cccc(-c2cc(C(=O)NCCCn3ccnc3)c3ccccc3n2)c1	3.2	8.2	-0.4	7.2*	1.6	13.4
CCN(CC)c1ccc(NC(=O)/C=C\C(=O)O)cc1	34.0	11.4	-0.1	16.0*	-0.7	-7.3
COc1ccccc1CC(=O)Nc1ccc(C)cc1C	-12.7	-1.6	0.0	-2.1	nt	nt
C=CCNC(=O)CN1CCN(C(c2ccccc2)c2ccccc2)CC1	43.6	9.7	-0.1	6.2*	-0.2	-0.7
NC(=O)N/N=C\c1cccc([N+](=O)[O-])c1	9.6	0.3	0.0	7.6*	-0.9	-4.2
Cc1nc2ccccc2n1CC(O)COc1ccc2ccccc2c1 (stereo not drawn)	11.1	14.5	-0.4	0.6	nt	nt
CC(C)CCOC(=O)c1ccc(NC(=O)c2ccncc2)cc1	-3.4	26.8	0.0	-0.3	nt	nt
CSc1nc2ccc(NC(=O)Cn3cnc4ccccc4c3=O)cc2s1	7.0	7.1	0.1	5.9*	2.4	3.0
CCOC(=O)C1CCN(C(=O)Cc2c(C(=O)O)[nH]c3ccc(Cl)cc23)CC1	6.3	-7.5	0.2	5.3*	0.4	-0.6
CC(C)(C)NC(=O)Cn1nc(C(=O)O)c2ccccc2c1=O	-7.2	-7.4	-0.2	5.9*	-1.2	-11.6
Cc1cc(NCCOc2ccccc2)nc(N2CCN(Cc3ccc4c(c3)OCO4)CC2)n1	6.2	8.1	-0.4	6.0*	1.5	3.1
O=C(CN1CCN(S(=O)(=O)c2ccc3c(c2)OCCO3)CC1)c1cccs1	0.1	-3.5	0.0	9.7*	0.2	-1.2
COc1ccc(-c2nc(Nc3cc(C)cc(C)c3)c3ccccc3n2)cc1OC	-9.2	-9.4	-0.1	2.4	nt	nt
CSc1ccc(CN2CCC(N3CCCCC3)CC2)cc1	12.5	-2.8	0.0	0.3	nt	nt
CN1CCC(N(C)Cc2cccc(Cl)c2Cl)CC1	11.8	0.0	-0.1	1.6	nt	nt
CC1(CCC(=O)N2CCC(n3nccc3NC(=O)CCOc3ccccc3)CC2)CC1	7.1	1.2	0.1	1.5	nt	nt
CN(CCCNC(=O)CCn1c(=O)c2cccn2c2cccnc21)C1CCCCC1	-3.4	0.8	0.2	5.3*	0.8	-5.5
Cc1cc(NC(=O)Cc2ccc(F)cc2)ccc1N1CCCC1=O	16.5	0.5	0.2	5.0*	-0.3	0.3
CCOc1ccc(/C=N/NC(=O)C(=O)NC2CC2)cc1	18.6	-1.0	0.4	5.7*	1.1	3.8
O=C(CSc1nnnn1-c1ccc(F)cc1)NCc1ccccc1C(=O)O	16.2	-1.1	0.2	10.2*	-0.3	2.2
c1ccc2[nH]c(CNc3cc(-c4ccc(N5CCOCC5)nc4)ncn3)nc2c1	-3.6	-34.8	-0.2	-1.1	nt	nt
CCOC(=O)C1(CCCc2ccccc2)CCN(C(=O)CCn2cnnn2)CC1	7.2	1.2	0.1	0.7	nt	nt
CC1=C(C#N)C(=O)NC(=O)/C1=C\c1ccc(-c2ccc(C)cc2[N+](=O)[O-])o1	23.2	9.2	0.0	-0.4	nt	nt
CCOC(=O)C1CCN(c2ccc(C=C3C(=O)N(C)C(=O)N(C)C3=O)cn2)CC1	-0.6	-5.0	-0.1	5.2*	-0.3	3.8
CCOC(=O)c1[nH]c(C)c(C(=O)OCc2nc3ccc(Cl)cc3n2CCO)c1C	-2.2	56.4*	-0.1	6.3*	0.8	-2.5
